Screening data deposited in PubChem by several laboratories.
CYP2C9 act = CYP2C9 (human) activation | P11712 | recombinant CYP2C9, luciferin-H conversion, luminescence; active compounds read high; factor 1 = untreated enzyme, 0 = blocked | activation factor at 5 µM | 1.4% of 96,000 active | AID 1024;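 active = activation factor of 2 or more for CYP2C9 at a 5 µM dose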;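 note: 0 = sulfaphenazole-blocked wells and 1 = vehicle-only wells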
Target sequence (P11712 whole entry, looked up): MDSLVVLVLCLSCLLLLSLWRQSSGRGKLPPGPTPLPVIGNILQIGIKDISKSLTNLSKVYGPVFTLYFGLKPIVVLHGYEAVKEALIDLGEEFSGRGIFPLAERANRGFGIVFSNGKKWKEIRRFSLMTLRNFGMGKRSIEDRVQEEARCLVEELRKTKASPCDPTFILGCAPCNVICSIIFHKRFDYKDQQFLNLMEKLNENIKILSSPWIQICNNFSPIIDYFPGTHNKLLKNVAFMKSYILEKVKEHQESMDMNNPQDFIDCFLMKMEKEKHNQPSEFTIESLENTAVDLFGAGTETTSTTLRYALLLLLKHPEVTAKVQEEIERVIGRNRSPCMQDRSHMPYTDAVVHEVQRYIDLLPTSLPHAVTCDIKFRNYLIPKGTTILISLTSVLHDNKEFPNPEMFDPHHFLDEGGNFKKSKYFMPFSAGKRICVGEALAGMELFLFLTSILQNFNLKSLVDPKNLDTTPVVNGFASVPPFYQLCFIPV
CYP2C19 inhib = human CYP2C19 inhibition; P33261; inhibition, % at 5 µM; 21% of 96,000 active; CYP2C19 Supersomes, luciferin-H EGE luminescence, 30 min;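 active = CYP2C19 inhibition above a set limit at 5 µM in the primary screen, cut at about 50% in these data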;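 note: plate controls were negative control wells for no effect and 2.5 mM tranylcypromine positive control for full effect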
CYP2C9 inh = blocks human cytochrome P450 2C9 | AID 777 | CYP2C9 Supersomes, luciferin-H conversion, luminescence | inhibition, % at 5 µM | 20% of 96,000 active | P11712;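 active = blocking of liver enzyme CYP2C9 beyond about 50% at 5 µM, limit read from the data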
PostGolgi yeast = growth inhibition of a yeast mutant, post-Golgi transport screen. AID 739. 0.9% of 98,000 active. inhibition, % at 10 µM. post-Golgi transport phenotypic cell assay;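 note: yeast cells grown in 1536-well plates; yeast grown about 18 h at 30C before absorbance read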
CYP2C19 activ = increases human CYP2C19 enzyme activity | P33261 | recombinant CYP2C19, luciferin-H EGE luminescence; active compounds read high; 0 = fully inhibited enzyme, 1 = untreated enzyme | activation factor at 5 µM | 96,000 tested, under 10 active | AID 1025;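 active = activation factor of at least 2 at 5 µM in the primary screen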;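 note: 0 = wells with 2.5 mM tranylcypromine and 1 = vehicle-only wells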
PostGolgi ctrl = yeast control strain growth, post-Golgi counter-screen | efflux-deficient yeast background strain, growth absorbance A615, 16 h | inhibition, % at 10 µM | 5% of 98,000 active | AID 738
An asterisk follows results filed as active. In the library only some 32% were active in any assay of this set; here they are far more common. Cut-off read from the data, not from the text of the source, unless noted: active = inhibition above about 30%; inactive = the rest.

`COc1cccc2c(=O)c(C/C=C(/C)Cl)c(C)[nH]c12` gave CYP2C9 act 0.6, CYP2C19 inhib 83.7*, CYP2C9 inh 35.6, PostGolgi yeast -8.0, CYP2C19 activ 0.2 and PostGolgi ctrl 5.0.
`Cc1cc(Cl)ccc1NC(=S)NCc1ccccc1` gave CYP2C9 act 0.8, CYP2C19 inhib 76.9*, CYP2C9 inh 19.8, PostGolgi yeast -6.2, CYP2C19 activ 0.2 and PostGolgi ctrl -0.1.
For Cc1ccccc1N(C(=O)Cn1nnc(-c2cccs2)n1)C(C(=O)NCCC(C)C)c1ccco1 (stereo unspecified) the results were CYP2C9 act 0.2, CYP2C19 inhib 59.7*, CYP2C9 inh 83.9*, PostGolgi yeast 3.6, CYP2C19 activ 0.4 and PostGolgi ctrl 14.3.
Screening COc1ccc(OC)c(S(=O)(=O)Nc2ccc(Oc3ccccc3)cc2)c1 returned CYP2C9 act 0.2, CYP2C19 inhib 97.0*, CYP2C9 inh 81.6*, PostGolgi yeast 8.5, CYP2C19 activ 0 and PostGolgi ctrl 27.4.
For CC(c1nnc(SCC(=O)Nc2ccc3[nH]c(=O)[nH]c3c2)n1Cc1ccccc1)N(C)C (stereo unspecified) the results were CYP2C9 act 1.1, CYP2C19 inhib -8.9, CYP2C9 inh -7.6, PostGolgi yeast -7.5, CYP2C19 activ 1.1 and PostGolgi ctrl 4.9.
Screening O=C(O)CCN1/C(=C/C=Nc2ccccc2)Oc2ccccc21 returned CYP2C9 act 1, CYP2C19 inhib 0.8, CYP2C9 inh -3.8, PostGolgi yeast 2.3, CYP2C19 activ 1 and PostGolgi ctrl 0.8.
CCOCCn1c(N2CCN(c3ccc(OC)cc3)CC2)nc2c1c(=O)n(C)c(=O)n2C was read as CYP2C9 act 0.7, CYP2C19 inhib -3.2, CYP2C9 inh 32.8, PostGolgi yeast -7.1, CYP2C19 activ 1 and PostGolgi ctrl 6.2.
CCN(CC)C(=O)c1cn(CC)c(=O)c2cc(OC)c(OC)cc12 was read as CYP2C9 act 1.1, CYP2C19 inhib -22.6, CYP2C9 inh -12.8, PostGolgi yeast -11.4, CYP2C19 activ 1.2 and PostGolgi ctrl 0.6.
`O=C(CCc1ccc(S(=O)(=O)NCc2ccccc2)cc1)NCc1ccc2c(c1)OCO2` gave CYP2C9 act 0.2, CYP2C19 inhib 56.0*, CYP2C9 inh 76.2*, PostGolgi yeast -6.8, CYP2C19 activ 0.4 and PostGolgi ctrl 13.7.
For CCCn1cnc2c(cnn2-c2ccc(F)cc2)c1=O the results were PostGolgi yeast 5.1 and PostGolgi ctrl 6.2.
Cc1cc(C(=O)COC(=O)C2=NNC(=O)CC2)c(C)n1-c1ccccc1 was read as CYP2C9 act 0.7, CYP2C19 inhib 50.1*, CYP2C9 inh 31.7, PostGolgi yeast 12.0, CYP2C19 activ 0.5 and PostGolgi ctrl 5.3.
For COc1ccccc1OCCSc1nnc(C)n1-c1ccccc1 the results were CYP2C9 act 1.4, CYP2C19 inhib 77.4*, CYP2C9 inh -41.9, PostGolgi yeast -4.9, CYP2C19 activ 0.2 and PostGolgi ctrl 12.3.
CCOC(=O)CNC(=O)CSc1nc(C)cc(C)c1C#N was read as CYP2C9 act 1.9, CYP2C19 inhib 82.6*, CYP2C9 inh -91.5, PostGolgi yeast -9.5, CYP2C19 activ 0.2 and PostGolgi ctrl 2.9.
For CC(=O)c1c(OC(=O)c2ccco2)c2ccccc2n1C the results were CYP2C9 act 0.8, CYP2C19 inhib 62.5*, CYP2C9 inh 23.3, PostGolgi yeast 9.0, CYP2C19 activ 0.4 and PostGolgi ctrl 0.8.
Screening Cc1c(NC(=O)c2ccc(Br)o2)c(=O)n(-c2ccccc2)n1C returned CYP2C9 act 1, CYP2C19 inhib 6.9, CYP2C9 inh 4.9, PostGolgi yeast -1.8, CYP2C19 activ 0.9 and PostGolgi ctrl -2.4.
For CCOC(=O)CNC(=O)CN1C(=O)CCS(=O)(=O)c2ccccc21 the results were PostGolgi yeast 3.6 and PostGolgi ctrl 6.2.
Screening CCCC(=O)Nc1cccc(Oc2nc(C)cc(C)c2C#N)c1 returned CYP2C9 act 0.8, CYP2C19 inhib 25.6, CYP2C9 inh 24.4, PostGolgi yeast -2.1, CYP2C19 activ 0.7 and PostGolgi ctrl 7.4.
`COc1cc(/C=C(\NC(=O)c2ccccc2)C(=O)Nc2cccc(O)c2)c([N+](=O)[O-])cc1OC` gave CYP2C9 act 0.7, CYP2C19 inhib 6.4, CYP2C9 inh 26.6, PostGolgi yeast -2.1, CYP2C19 activ 0.9 and PostGolgi ctrl 18.3.
`CC(=O)Nc1cccc(Oc2ccc(-c3noc(C)n3)cc2)c1` gave CYP2C9 act 0.4, CYP2C19 inhib 76.5*, CYP2C9 inh 57.0*, PostGolgi yeast 4.5, CYP2C19 activ 0.2 and PostGolgi ctrl 27.9.
